The values that follow come from the supplement of paper PMC6555819.

The test system of the first assay is PXR homodimer (NR concentration 270 nM). Nature of the assay: PBM binding z-score (relative to random genomic background probes); higher = stronger binding; sequences stand for … in GC…GCGATTGACAGCGTAGAATGAAGG
The method, boiled down:
(§1)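 Regression normalization was applied to scanned fluorescence from custom Agilent 4×180K protein-binding microarrays. Before scanning, arrays were incubated 1 h with ligand-free nuclear receptor dimers, and binding was detected with antibodies against each partner (one per run). Binding z-scores use the random background probes as reference.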
On to AGAACGAGGGCACGCTGAGTTCATAGCAGAGTAG, for which the PBM binding z-score is 10.4.

Consider GATACAGGGTCAGCTAGAGGACAGAGTATGGAAA, for which the PBM binding z-score amounted to 0.27.

Regarding AGTCAAAGTTCATCTAGGTAACGTAGGATATGCT, the PBM binding z-score was 7.16.

In turn, GGAACGAGGACAAGTTGATAGCAGAGTTTGATGG came in with a PBM binding z-score of 0.0308.

For the sequence GCTGCTAGGTCTGGTTGGTCAGCTAACGGGTACG, the PBM binding z-score is -0.661.

AGAATGAGGTAATACGTAGATCAGGGAAGAAAGT showed a PBM binding z-score of 0.294.

AGAACGAGGGCACGCTGAGTTGATGGCAGAGTAG had a PBM binding z-score of -0.226.

TCACGGAGGACACGAAAGGTCAGAGCTCGACATC gave a PBM binding z-score of 0.408.

Turning to TCTTGTAGATAAGCAGGTTAAGAAAGCTGGCCAA, the PBM binding z-score was -0.278.

The sequence CCTAGTTGGTCAGGAGGTTACACACCGGATATGA showed a PBM binding z-score of 0.653.

TCTGCTAGGTCAGTTGGTCAGCCAACGAGCTGCC came in with a PBM binding z-score of -0.764.

In the case of CATCCAAGGTCAGAGAGGTCAGTGAATGCCGAGT, the PBM binding z-score worked out at 12.

The sequence TCAAGCAGGCCAGAGGGTCACTCAAGAGGTACGG showed a PBM binding z-score of -0.357.

As to AATACAGGGTCACTAGGCGAGAGTAGGTACGAAT, the PBM binding z-score stood at 0.858.

In the case of CCTACTTGGTCAGGAGGTCACACACCGGATATGA, the PBM binding z-score was 1.05.

GGAACGAGGGCAAAGATGATAGCATCTGTCGACG displayed a PBM binding z-score of -0.309.

For CCTACAGGGCCACGAAAGGTCATTGATTCAGTGA, the PBM binding z-score was 1.86.

TTACCAAGGTGTAGGTCGTTGATCCCTCTGTAGA came in with a PBM binding z-score of -0.501.

CGAACTACGTCAGAACAGGACAGTGAAGGATGAT displayed a PBM binding z-score of -0.0465.

For CCTACTGGGCCACGGAAGGTCATTGATTCAGTGA, the PBM binding z-score is 0.303.

In the case of CCTAGTTGGTCAAGAGGTCACACACCGGATATGA, the PBM binding z-score was 1.63.

TCTTGTAGATTAACAGGAGGTTAAGAAAGATCGA displayed a PBM binding z-score of 0.157.

Turning to CGTCCAAGGTCAAAGGTCGGTGAAGAGATGACGG, the PBM binding z-score is 0.774.

In the case of GCTGCTAGGTCAGATTGGTCAGCTAACGGGTACG, the PBM binding z-score is -0.223.

The sequence TCTAGTAGATCAACAGGAGGTTAAGAAAGATCGA came in with a PBM binding z-score of 0.18.

In turn, ACTATTAGTTGACTTAGGCCAACCGATACGACGC returned a PBM binding z-score of 0.397.

The sequence TATACAGGGTCATAGGCCAGAGTACGAATGTCGA yielded a PBM binding z-score of 0.517.

The sequence GCTCGGATGACAAGGTCAGAGCTTTGTCCGTAGA gave a PBM binding z-score of -0.626.

CGTCCAAGGTCAATGCTAGGTCGGTGAAAGCATT: the PBM binding z-score stood at 0.759.

The sequence TCTATTAGTTGACTAGGGCAACCGAAACAGCGGA came in with a PBM binding z-score of 0.269.

TTGCCAAGGTGAAGGTCGTTGATCCCTCTGTAGA yielded a PBM binding z-score of -0.362.

As for TCTCGGAGGACACGATGGTCAGAGCTTTCCAGAG, the PBM binding z-score is -0.66.

TCTATTAGTTGATTAGGGCAACTGAAACAGCGGA: the PBM binding z-score came to 0.247.

In turn, TCTTGTAGATGAAAGGTTAAGAAAGCCGAAGCCT came in with a PBM binding z-score of 0.117.

As for TCAGACATGTGAAGGTAACTCAGGTACGCAGTCG, the PBM binding z-score was -0.196.

ATATGTAGGTTAATGGTCATTCAGGTTGGTTCGC came in with a PBM binding z-score of 0.787.

Regarding ACTATTAGTTGAGACAAGGGCAACCGATAGGTTG, the PBM binding z-score is 0.47.

GCTGCTAGGTCCACTGATGGTCAGCTAAAGCTCG: the PBM binding z-score is -1.03.

With TTACCAAGGTGAAGGTCCTTGATCCCTCTGTAGA, the PBM binding z-score was -0.323.

In the case of CAAACTAGGTCACGAAAGGTCAATGTCGAATGAC, the PBM binding z-score was 1.92.

Another assay has as its system RARa:RXR (NR concentration 270 nM, RXRa partner concentration 90 nM). The description is as above. The method, boiled down: as §1
In turn, AGAACGAGGGCACGCTGAGTTCATAGCAGAGTAG yielded a PBM binding z-score of 2.94.

As to GATACAGGGTCAGCTAGAGGACAGAGTATGGAAA, the PBM binding z-score amounted to 4.99.

Turning to AGTCAAAGTTCATCTAGGTAACGTAGGATATGCT, the PBM binding z-score was determined as 3.89.

GGAACGAGGACAAGTTGATAGCAGAGTTTGATGG displayed a PBM binding z-score of 0.108.

GCTGCTAGGTCTGGTTGGTCAGCTAACGGGTACG displayed a PBM binding z-score of -0.909.

The sequence AGAATGAGGTAATACGTAGATCAGGGAAGAAAGT gave a PBM binding z-score of 0.431.

AGAACGAGGGCACGCTGAGTTGATGGCAGAGTAG displayed a PBM binding z-score of 0.999.

For the sequence TCACGGAGGACACGAAAGGTCAGAGCTCGACATC, the PBM binding z-score stood at 4.8.

As for TCTTGTAGATAAGCAGGTTAAGAAAGCTGGCCAA, the PBM binding z-score turned out to be 0.402.

As for CCTAGTTGGTCAGGAGGTTACACACCGGATATGA, the PBM binding z-score was determined as 1.38.

In turn, TCTGCTAGGTCAGTTGGTCAGCCAACGAGCTGCC yielded a PBM binding z-score of 0.399.

Sequence CATCCAAGGTCAGAGAGGTCAGTGAATGCCGAGT came in with a PBM binding z-score of 5.72.

In turn, TCAAGCAGGCCAGAGGGTCACTCAAGAGGTACGG yielded a PBM binding z-score of 2.52.

On to AATACAGGGTCACTAGGCGAGAGTAGGTACGAAT, for which the PBM binding z-score is 4.27.

CCTACTTGGTCAGGAGGTCACACACCGGATATGA: the PBM binding z-score came to 4.89.

As to GGAACGAGGGCAAAGATGATAGCATCTGTCGACG, the PBM binding z-score stood at 0.189.

In turn, CCTACAGGGCCACGAAAGGTCATTGATTCAGTGA showed a PBM binding z-score of 5.07.

TTACCAAGGTGTAGGTCGTTGATCCCTCTGTAGA registered a PBM binding z-score of 0.688.

CGAACTACGTCAGAACAGGACAGTGAAGGATGAT showed a PBM binding z-score of -0.592.

Turning to CCTACTGGGCCACGGAAGGTCATTGATTCAGTGA, the PBM binding z-score worked out at 3.15.

Consider CCTAGTTGGTCAAGAGGTCACACACCGGATATGA, for which the PBM binding z-score turned out to be 5.63.

TCTTGTAGATTAACAGGAGGTTAAGAAAGATCGA displayed a PBM binding z-score of 1.25.

Regarding CGTCCAAGGTCAAAGGTCGGTGAAGAGATGACGG, the PBM binding z-score is 7.5.

GCTGCTAGGTCAGATTGGTCAGCTAACGGGTACG showed a PBM binding z-score of 0.855.

TCTAGTAGATCAACAGGAGGTTAAGAAAGATCGA registered a PBM binding z-score of 1.05.

Sequence ACTATTAGTTGACTTAGGCCAACCGATACGACGC displayed a PBM binding z-score of 0.152.

On to TATACAGGGTCATAGGCCAGAGTACGAATGTCGA, for which the PBM binding z-score came out at 5.18.

Turning to GCTCGGATGACAAGGTCAGAGCTTTGTCCGTAGA, the PBM binding z-score was 2.09.

The sequence CGTCCAAGGTCAATGCTAGGTCGGTGAAAGCATT returned a PBM binding z-score of 4.18.

On to TCTATTAGTTGACTAGGGCAACCGAAACAGCGGA, for which the PBM binding z-score was found to be 0.566.

The sequence TTGCCAAGGTGAAGGTCGTTGATCCCTCTGTAGA gave a PBM binding z-score of 1.6.

TCTCGGAGGACACGATGGTCAGAGCTTTCCAGAG showed a PBM binding z-score of -0.201.

As to TCTATTAGTTGATTAGGGCAACTGAAACAGCGGA, the PBM binding z-score was 0.283.

TCTTGTAGATGAAAGGTTAAGAAAGCCGAAGCCT gave a PBM binding z-score of 2.05.

In turn, TCAGACATGTGAAGGTAACTCAGGTACGCAGTCG showed a PBM binding z-score of 0.493.

Regarding ATATGTAGGTTAATGGTCATTCAGGTTGGTTCGC, the PBM binding z-score was 0.723.

Take ACTATTAGTTGAGACAAGGGCAACCGATAGGTTG: the PBM binding z-score amounted to 0.553.

In the case of GCTGCTAGGTCCACTGATGGTCAGCTAAAGCTCG, the PBM binding z-score is -0.598.

TTACCAAGGTGAAGGTCCTTGATCCCTCTGTAGA had a PBM binding z-score of 1.01.

For the sequence CAAACTAGGTCACGAAAGGTCAATGTCGAATGAC, the PBM binding z-score stood at 7.1.
